CYP2C19 inh = human CYP2C19 inhibition; P33261; CYP2C19 Supersomes, luciferin-H EGE luminescence, 30 min; inhibition, % at 5 µM; 96,000 tested, 21% active;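 active means CYP2C19 inhibition above a set limit at 5 µM in the primary screen, cut at about 50% in these data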
Target sequence (P33261 whole entry, looked up): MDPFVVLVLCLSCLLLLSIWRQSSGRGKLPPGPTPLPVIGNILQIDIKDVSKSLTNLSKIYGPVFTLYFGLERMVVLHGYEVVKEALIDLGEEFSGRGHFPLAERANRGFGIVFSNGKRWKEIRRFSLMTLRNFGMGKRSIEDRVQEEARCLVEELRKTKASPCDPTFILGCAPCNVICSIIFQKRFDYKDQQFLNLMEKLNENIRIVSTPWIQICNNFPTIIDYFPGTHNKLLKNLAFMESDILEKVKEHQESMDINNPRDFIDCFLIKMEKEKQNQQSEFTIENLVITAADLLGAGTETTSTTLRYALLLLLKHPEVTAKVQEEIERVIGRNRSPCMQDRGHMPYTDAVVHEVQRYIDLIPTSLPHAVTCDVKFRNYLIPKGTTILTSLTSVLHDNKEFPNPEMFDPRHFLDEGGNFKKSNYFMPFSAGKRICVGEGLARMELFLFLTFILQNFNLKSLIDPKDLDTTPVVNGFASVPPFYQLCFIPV
CYP2C9 inhib = inhibitors of human CYP2C9; inhibition, % at 5 µM; 96,000 tested, 20% active; CYP2C9 Supersomes, luciferin-H conversion, luminescence; AID 777;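 active means blocking of liver enzyme CYP2C9 beyond about 50% at 5 µM, limit read from the data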
CYP2C9 activ = CYP2C9 (human) activation; P11712; recombinant CYP2C9, luciferin-H conversion, luminescence; stronger effect = higher value; factor 1 = untreated enzyme, 0 = blocked; activation factor at 5 µM; 96,000 tested, 1.4% active; AID 1024;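 active means activation factor of 2 or more for CYP2C9 at a 5 µM dose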
Cav3 T inh = inhibitors of human Cav3.2 T-type calcium channel; Cav3.2-expressing cells, Fluo-4 calcium fluorescence FDSS; stronger effect = lower value; O95180; 100,000 tested, 4% active; B-score at 10 µM;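 active means single-dose well whose peak fluorescence ratio is a statistical outlier from its plate by either plate-standardised score or position-corrected B-score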
CYP2C19 act = cytochrome P450 2C19 (human) activation; P33261; recombinant CYP2C19, luciferin-H EGE luminescence; stronger effect = higher value; 0 = fully inhibited enzyme, 1 = untreated enzyme; activation factor at 5 µM; 96,000 tested, under 10 active; AID 1025;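 active means activation factor of at least 2 at 5 µM in the primary screen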
A number is an active result. Most compounds without a hit are left out; they make up all but 27% or so of the library.

For COc1cc(C)nc(Oc2ccc(OCc3ccccc3)nn2)n1 the results were CYP2C19 inh 75.2, CYP2C9 inhib inactive, CYP2C9 activ inactive, Cav3 T inh inactive and CYP2C19 act inactive.
For Cc1cccc(NC(=S)NC2CC3CCCC(C2)N3CC(C)C)c1 (configuration not stated) the results were Cav3 T inh inactive.
For O=C(NCCN1CCN(c2ccccc2F)CC1)c1cccn2c(=O)c3ccccc3nc12 the results were CYP2C19 inh 59.8, CYP2C9 inhib 57.3, CYP2C9 activ inactive, Cav3 T inh inactive and CYP2C19 act inactive.
For COc1ccc(C(=O)Cc2cc(OC)c(OC)cc2[N+](=O)[O-])cc1 the results were CYP2C19 inh inactive, CYP2C9 inhib inactive, CYP2C9 activ inactive, Cav3 T inh inactive and CYP2C19 act inactive.
For Cn1cnc2cc(NC(=O)c3ccc(Cl)cc3)ccc21 the results were Cav3 T inh inactive.
`O=C(Nc1ccc(Cl)cc1)[C@@H]1[C@@H]2C(=O)N(c3ccc4ccccc4c3)C(=O)[C@@H]2[C@H]2C=CC=NN21` gave CYP2C19 inh inactive, CYP2C9 inhib inactive, CYP2C9 activ inactive, Cav3 T inh -8.57 and CYP2C19 act inactive.
`COc1ccc(C)cc1S(=O)(=O)N(C)CC(=O)Nc1ccc2c(c1)OCCO2` gave CYP2C19 inh inactive, CYP2C9 inhib 83, CYP2C9 activ inactive, Cav3 T inh inactive and CYP2C19 act inactive.
Screening CC(NC(=O)CCSc1nc(-c2ccco2)cc(C(F)(F)F)n1)c1ccccc1 (configuration not stated) returned CYP2C19 inh 53, CYP2C9 inhib inactive, CYP2C9 activ inactive, Cav3 T inh -6 and CYP2C19 act inactive.
`Cn1c(C(=O)NCC2CCCO2)cc2c(=O)n3ccccc3nc21` (configuration not stated) gave CYP2C19 inh inactive, CYP2C9 inhib inactive, CYP2C9 activ inactive, Cav3 T inh inactive and CYP2C19 act inactive.
CCCCN1C(=O)c2ccc(C(=O)Nc3c(N)n(CCCC)c(=O)n(C)c3=O)cc2C1=O was read as CYP2C19 inh inactive, CYP2C9 inhib 56.5, CYP2C9 activ inactive, Cav3 T inh inactive and CYP2C19 act inactive.
`COc1ccc(C(=O)N2CCC(C(=O)Nc3ccc4c(c3)OCCO4)CC2)cc1` gave CYP2C19 inh inactive, CYP2C9 inhib inactive, CYP2C9 activ inactive, Cav3 T inh inactive and CYP2C19 act inactive.
`O=C(CCNS(=O)(=O)c1cccc2nsnc12)N1CCN(c2ccccn2)CC1` gave CYP2C19 inh 66, CYP2C9 inhib inactive, CYP2C9 activ inactive and CYP2C19 act inactive.
Cc1ccc(Sc2c(C=O)c3ccccc3n2C)cc1 was read as CYP2C19 inh inactive, CYP2C9 inhib inactive, CYP2C9 activ inactive, Cav3 T inh inactive and CYP2C19 act inactive.
CCOc1ccc2nc3c(cc2c1)CN(CCOC)C(=NCCOC)S3 was read as CYP2C19 inh inactive, CYP2C9 inhib inactive, CYP2C9 activ inactive, Cav3 T inh inactive and CYP2C19 act inactive.
Screening NC(=O)c1ccccc1-c1nc(-c2ccccc2)no1 returned CYP2C19 inh inactive, CYP2C9 inhib inactive, CYP2C9 activ inactive, Cav3 T inh inactive and CYP2C19 act inactive.
For Cc1ccc(-c2noc(-c3ccccc3C(=O)N3CCOCC3)n2)cc1 the results were CYP2C19 inh inactive, CYP2C9 inhib inactive, CYP2C9 activ inactive, Cav3 T inh inactive and CYP2C19 act inactive.
Screening CC(=O)N(CC1CCCO1)c1nnc(-c2cnccn2)s1 (configuration not stated) returned CYP2C19 inh inactive, CYP2C9 inhib inactive, CYP2C9 activ inactive, Cav3 T inh inactive and CYP2C19 act inactive.
For C=CCn1c(SCC(=O)Nc2nccs2)nnc1-c1cc2cccc(OC)c2o1 the results were CYP2C19 inh inactive, CYP2C9 inhib inactive, CYP2C9 activ inactive, Cav3 T inh inactive and CYP2C19 act inactive.
`CCOC(=O)c1nn(-c2ccc(Cl)cc2)c2nc(Nc3ccccc3)cc(=O)n12` gave CYP2C19 inh inactive, CYP2C9 inhib inactive, CYP2C9 activ inactive and CYP2C19 act inactive.
For Cc1nc(Nc2ccc(F)cc2)[nH]c(=O)c1CCC(C)C the results were Cav3 T inh -5.55.
`CCOC(=O)c1c(N)sc2c1CCC1C(=O)N(C3CCCCC3)C(=O)C21` (configuration not stated) gave CYP2C19 inh 91, CYP2C9 inhib 90, CYP2C9 activ inactive, Cav3 T inh inactive and CYP2C19 act inactive.
Screening Cc1ccc(C)c(NC(=O)CS(=O)(=O)c2cn(C)c3ccccc23)c1 returned Cav3 T inh inactive.
`COc1ccc(OC)c(NC(=O)C2CCCN2C(=O)C2CCC(C)CC2)c1` (configuration not stated) gave CYP2C19 inh 53, CYP2C9 inhib 57, CYP2C9 activ inactive, Cav3 T inh inactive and CYP2C19 act inactive.
For COc1ccc(C2CC3CC(c4ccccc4)N2O3)cc1 (configuration not stated) the results were CYP2C19 inh 90.6, CYP2C9 inhib inactive, CYP2C9 activ inactive, Cav3 T inh inactive and CYP2C19 act inactive.

Source: PubChem
